Experimental data taken from paper PMC7862700, “An all-to-all approach to the identification of sequence-specific readers for epigenetic DNA modifications on cytosine”.

Tests used:
Test in all cases: DAPPL (digital affinity profiling via proximity ligation, sequencing); 10 mM Tris-HCl pH 7.5, 50 mM NaCl, 1 mM DTT, 4% glycerol, room temperature, 30 min; GST-TFs on glutathione beads, 16-mer random dsDNA library, 0.1% formaldehyde crosslink after washing; high values mean tight binding
FLI1 = target: T1, FLI1 (Homo sapiens, UniProt Q01543 1-452); details: protein: recombinant; tags: N-terminal GST; dsDNA, one strand shown
T1 sequence: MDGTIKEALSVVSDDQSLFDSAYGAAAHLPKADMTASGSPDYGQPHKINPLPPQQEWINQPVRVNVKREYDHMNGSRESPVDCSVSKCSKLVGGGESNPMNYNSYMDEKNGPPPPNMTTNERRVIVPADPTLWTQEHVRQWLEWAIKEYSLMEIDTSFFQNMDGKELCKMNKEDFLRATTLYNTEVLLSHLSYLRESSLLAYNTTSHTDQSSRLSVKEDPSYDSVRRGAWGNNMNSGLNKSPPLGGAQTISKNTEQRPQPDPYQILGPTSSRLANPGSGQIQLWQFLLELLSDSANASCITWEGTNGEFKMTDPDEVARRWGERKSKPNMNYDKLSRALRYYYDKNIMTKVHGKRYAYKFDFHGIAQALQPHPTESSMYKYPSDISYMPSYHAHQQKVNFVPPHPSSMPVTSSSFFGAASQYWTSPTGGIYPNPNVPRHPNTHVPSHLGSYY
How it was run: (§1)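 In yeast, human transcription factors were expressed with a GST fusion, then pulled down on glutathione beads and given DNA barcodes. Pooled with a tag-only sample, they were exposed to 200 nmole of a 16-mer random double-stranded DNA library (Tris/NaCl/DTT/glycerol buffer, room temperature, 30 min), washed, crosslinked with 0.1% formaldehyde, proximity-ligated using BsaI/T4 ligase for 1 h at 37 °C, PCR-amplified and read on an Illumina NextSeq500. Each hexamer's frequency of reads for a factor, divided by the matching frequency for the tag-only sample, gives the binding signal.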

ELK1 = target: T2, ELK1 (Homo sapiens, UniProt P19419 1-428); details: protein: recombinant; tags: N-terminal GST; dsDNA, one strand shown
T2 sequence: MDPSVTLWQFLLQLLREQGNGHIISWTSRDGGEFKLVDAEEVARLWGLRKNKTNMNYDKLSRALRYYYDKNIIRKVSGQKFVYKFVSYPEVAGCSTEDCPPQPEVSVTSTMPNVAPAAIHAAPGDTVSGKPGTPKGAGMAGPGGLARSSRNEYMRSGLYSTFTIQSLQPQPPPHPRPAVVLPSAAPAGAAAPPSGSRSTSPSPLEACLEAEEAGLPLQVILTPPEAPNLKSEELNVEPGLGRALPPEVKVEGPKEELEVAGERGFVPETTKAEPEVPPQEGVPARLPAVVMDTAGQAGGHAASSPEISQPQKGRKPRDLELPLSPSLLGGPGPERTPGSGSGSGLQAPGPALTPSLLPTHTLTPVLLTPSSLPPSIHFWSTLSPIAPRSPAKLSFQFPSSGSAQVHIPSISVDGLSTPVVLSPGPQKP
How it was run: as §1

GABPA = target: T3, GABPA (Homo sapiens, UniProt Q06546 1-454); details: protein: recombinant; tags: N-terminal GST; dsDNA, one strand shown
T3 sequence: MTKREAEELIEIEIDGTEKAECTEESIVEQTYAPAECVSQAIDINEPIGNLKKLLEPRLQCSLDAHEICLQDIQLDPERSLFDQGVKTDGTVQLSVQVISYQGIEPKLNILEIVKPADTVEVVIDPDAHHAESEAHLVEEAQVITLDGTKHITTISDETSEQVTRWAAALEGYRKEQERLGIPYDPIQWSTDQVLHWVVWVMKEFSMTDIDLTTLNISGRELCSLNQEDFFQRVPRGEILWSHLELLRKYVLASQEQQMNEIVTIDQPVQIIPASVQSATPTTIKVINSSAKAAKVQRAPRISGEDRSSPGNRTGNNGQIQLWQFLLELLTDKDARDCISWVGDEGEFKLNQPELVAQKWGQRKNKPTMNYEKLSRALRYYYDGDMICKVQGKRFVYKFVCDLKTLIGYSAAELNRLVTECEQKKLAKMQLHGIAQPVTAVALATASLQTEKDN
How it was run: as §1

ERG = target: T4, ERG (Homo sapiens, UniProt P11308 1-479); details: protein: recombinant; tags: N-terminal GST; dsDNA, one strand shown
T4 sequence: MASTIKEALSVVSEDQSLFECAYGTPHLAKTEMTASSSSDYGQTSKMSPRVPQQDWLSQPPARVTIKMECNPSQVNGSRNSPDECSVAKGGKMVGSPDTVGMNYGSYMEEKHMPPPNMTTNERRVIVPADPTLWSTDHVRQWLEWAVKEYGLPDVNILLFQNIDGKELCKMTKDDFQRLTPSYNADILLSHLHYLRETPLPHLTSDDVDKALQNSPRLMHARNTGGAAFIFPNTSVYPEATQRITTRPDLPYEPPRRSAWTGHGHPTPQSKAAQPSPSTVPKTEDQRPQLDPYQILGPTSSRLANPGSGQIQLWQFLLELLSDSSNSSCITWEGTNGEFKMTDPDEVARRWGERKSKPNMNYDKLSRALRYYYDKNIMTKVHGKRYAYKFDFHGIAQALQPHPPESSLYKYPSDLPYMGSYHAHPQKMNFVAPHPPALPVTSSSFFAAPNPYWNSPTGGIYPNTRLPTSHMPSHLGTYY
How it was run: as §1

ELF1 = ELF1 (Homo sapiens, UniProt P32519 1-619); details: protein: recombinant; tags: N-terminal GST; dsDNA, one strand shown
Chain of ELF1 (P32519 whole entry): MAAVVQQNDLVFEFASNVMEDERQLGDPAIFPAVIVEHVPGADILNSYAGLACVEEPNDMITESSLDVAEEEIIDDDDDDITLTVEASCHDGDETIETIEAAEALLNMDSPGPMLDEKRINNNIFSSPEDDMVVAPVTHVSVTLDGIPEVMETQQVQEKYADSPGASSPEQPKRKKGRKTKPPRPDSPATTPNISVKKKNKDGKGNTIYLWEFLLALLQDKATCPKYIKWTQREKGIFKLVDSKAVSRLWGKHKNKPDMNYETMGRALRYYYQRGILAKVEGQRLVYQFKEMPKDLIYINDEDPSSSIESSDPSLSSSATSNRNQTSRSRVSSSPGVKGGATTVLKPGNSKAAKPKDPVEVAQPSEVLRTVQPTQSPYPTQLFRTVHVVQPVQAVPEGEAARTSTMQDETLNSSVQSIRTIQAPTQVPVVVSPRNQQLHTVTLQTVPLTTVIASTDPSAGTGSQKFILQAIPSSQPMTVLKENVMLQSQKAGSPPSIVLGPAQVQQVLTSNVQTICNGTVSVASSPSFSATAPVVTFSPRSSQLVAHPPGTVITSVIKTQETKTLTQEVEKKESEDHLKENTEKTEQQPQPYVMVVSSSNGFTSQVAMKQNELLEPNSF
How it was run: as §1

EHF = target: T5, EHF (Homo sapiens, UniProt Q9NZC4 1-300); details: protein: recombinant; tags: N-terminal GST; dsDNA, one strand shown
T5 sequence: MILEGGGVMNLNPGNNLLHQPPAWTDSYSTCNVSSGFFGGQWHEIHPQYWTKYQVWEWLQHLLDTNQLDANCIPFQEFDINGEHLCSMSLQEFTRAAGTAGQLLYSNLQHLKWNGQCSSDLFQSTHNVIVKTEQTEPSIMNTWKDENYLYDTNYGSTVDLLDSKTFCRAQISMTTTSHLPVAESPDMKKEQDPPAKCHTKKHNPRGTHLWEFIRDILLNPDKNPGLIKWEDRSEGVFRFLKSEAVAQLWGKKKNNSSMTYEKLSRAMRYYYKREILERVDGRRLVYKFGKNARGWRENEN
How it was run: as §1

SPI1 = SPI1 (Homo sapiens, UniProt P17947 1-270); details: protein: recombinant; tags: N-terminal GST; dsDNA, one strand shown
How it was run: as §1

SPIB = SPIB (Homo sapiens, UniProt Q01892 1-262); details: protein: recombinant; tags: N-terminal GST; dsDNA, one strand shown
Chain of SPIB (Q01892 whole entry): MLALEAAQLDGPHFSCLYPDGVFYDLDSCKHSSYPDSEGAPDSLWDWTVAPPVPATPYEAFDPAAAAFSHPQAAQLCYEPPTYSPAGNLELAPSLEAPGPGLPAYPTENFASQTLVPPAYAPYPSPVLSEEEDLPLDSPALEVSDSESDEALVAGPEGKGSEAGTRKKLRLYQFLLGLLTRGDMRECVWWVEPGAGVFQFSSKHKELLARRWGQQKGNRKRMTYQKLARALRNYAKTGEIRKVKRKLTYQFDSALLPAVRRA
How it was run: as §1

ELK3 = target: T6, ELK3 (Homo sapiens, UniProt P41970 1-407); details: protein: recombinant; tags: N-terminal GST; dsDNA, one strand shown
T6 sequence: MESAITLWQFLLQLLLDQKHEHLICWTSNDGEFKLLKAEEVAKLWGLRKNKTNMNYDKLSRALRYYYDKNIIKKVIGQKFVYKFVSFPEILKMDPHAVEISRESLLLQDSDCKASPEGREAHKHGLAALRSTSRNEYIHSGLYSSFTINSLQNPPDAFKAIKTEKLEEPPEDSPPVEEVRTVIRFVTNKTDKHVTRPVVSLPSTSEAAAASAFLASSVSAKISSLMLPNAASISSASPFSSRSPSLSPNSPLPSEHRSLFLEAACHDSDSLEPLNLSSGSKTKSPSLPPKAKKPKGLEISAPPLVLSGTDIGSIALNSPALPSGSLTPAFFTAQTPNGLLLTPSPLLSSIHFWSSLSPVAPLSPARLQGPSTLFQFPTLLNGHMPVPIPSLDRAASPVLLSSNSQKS
How it was run: as §1

FEV = target: T7, FEV (Homo sapiens, UniProt Q99581 1-238); details: protein: recombinant; tags: N-terminal GST; dsDNA, one strand shown
T7 sequence: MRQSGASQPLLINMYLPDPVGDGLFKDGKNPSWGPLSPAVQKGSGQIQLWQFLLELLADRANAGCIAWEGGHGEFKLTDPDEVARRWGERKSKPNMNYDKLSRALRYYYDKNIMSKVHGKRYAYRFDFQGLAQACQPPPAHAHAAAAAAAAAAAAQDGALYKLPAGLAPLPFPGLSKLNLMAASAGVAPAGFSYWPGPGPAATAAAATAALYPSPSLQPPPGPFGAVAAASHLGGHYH
How it was run: as §1

ETV5 = ETV5 (Homo sapiens, UniProt P41161 1-510); details: protein: recombinant; tags: N-terminal GST; dsDNA, one strand shown
Chain of ETV5 (P41161 whole entry): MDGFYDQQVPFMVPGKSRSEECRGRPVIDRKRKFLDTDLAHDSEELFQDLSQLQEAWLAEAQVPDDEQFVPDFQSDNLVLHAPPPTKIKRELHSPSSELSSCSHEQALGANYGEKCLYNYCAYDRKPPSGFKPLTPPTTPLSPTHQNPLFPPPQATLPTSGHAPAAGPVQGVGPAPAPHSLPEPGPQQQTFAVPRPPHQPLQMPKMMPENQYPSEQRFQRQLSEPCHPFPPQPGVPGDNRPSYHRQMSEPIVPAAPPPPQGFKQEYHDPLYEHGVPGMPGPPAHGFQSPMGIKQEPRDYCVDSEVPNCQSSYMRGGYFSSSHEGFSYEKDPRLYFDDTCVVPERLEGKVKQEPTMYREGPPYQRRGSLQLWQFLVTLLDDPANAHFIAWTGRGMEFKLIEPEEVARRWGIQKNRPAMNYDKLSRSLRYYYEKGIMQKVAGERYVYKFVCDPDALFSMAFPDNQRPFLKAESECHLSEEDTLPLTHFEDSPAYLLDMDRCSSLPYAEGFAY
How it was run: as §1

HSF1 = HSF1 (Homo sapiens, UniProt Q00613 1-529); details: protein: recombinant; tags: N-terminal GST; chain copies: 3; dsDNA, one strand shown
Chain of HSF1 (Q00613 whole entry): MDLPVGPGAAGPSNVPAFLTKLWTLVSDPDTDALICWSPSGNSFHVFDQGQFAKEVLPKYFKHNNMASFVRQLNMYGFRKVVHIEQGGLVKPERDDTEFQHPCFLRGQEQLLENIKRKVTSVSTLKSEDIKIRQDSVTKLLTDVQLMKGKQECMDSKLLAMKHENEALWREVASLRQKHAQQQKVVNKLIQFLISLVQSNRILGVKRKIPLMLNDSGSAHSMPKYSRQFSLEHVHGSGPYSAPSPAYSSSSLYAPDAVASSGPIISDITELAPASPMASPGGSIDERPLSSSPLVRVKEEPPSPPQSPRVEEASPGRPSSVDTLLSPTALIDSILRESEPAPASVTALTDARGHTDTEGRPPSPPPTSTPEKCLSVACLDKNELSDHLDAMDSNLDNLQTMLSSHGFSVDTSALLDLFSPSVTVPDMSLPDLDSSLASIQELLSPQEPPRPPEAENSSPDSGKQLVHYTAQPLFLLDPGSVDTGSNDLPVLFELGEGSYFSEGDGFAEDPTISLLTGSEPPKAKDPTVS
How it was run: as §1

SPIC = target: T8, SPIC (Homo sapiens, UniProt Q8N5J4 1-248); details: protein: recombinant; tags: N-terminal GST; dsDNA, one strand shown
T8 sequence: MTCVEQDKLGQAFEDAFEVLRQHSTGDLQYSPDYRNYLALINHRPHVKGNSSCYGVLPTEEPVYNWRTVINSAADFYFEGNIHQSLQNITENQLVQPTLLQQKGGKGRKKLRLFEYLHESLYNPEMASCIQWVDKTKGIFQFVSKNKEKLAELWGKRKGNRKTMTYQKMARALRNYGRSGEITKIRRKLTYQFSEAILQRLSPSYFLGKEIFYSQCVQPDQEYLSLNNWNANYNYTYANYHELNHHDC
How it was run: as §1

ELF4 = ELF4 (Homo sapiens, UniProt Q99607 1-663); details: protein: recombinant; tags: N-terminal GST; dsDNA, one strand shown
Chain of ELF4 (Q99607 whole entry): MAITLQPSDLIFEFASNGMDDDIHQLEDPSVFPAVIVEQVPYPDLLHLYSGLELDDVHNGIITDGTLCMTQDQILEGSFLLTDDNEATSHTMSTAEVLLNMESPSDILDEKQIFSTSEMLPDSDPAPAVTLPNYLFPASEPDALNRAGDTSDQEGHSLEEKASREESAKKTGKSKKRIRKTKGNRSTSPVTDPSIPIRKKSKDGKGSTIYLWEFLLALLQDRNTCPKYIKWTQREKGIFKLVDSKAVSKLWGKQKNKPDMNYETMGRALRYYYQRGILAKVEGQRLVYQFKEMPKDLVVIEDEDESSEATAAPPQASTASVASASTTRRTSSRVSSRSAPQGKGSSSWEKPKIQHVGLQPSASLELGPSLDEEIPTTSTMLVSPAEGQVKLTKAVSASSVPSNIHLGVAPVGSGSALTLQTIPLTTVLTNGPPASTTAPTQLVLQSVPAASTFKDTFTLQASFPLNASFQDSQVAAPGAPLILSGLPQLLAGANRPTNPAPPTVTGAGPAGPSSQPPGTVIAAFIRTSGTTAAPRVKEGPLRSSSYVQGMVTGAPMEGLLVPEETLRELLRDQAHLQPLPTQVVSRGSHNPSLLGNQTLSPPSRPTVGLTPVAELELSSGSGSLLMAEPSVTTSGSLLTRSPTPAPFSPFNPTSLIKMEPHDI
How it was run: as §1

ELK4 = target: T9, ELK4 (Homo sapiens, UniProt P28324-2 1-405); details: protein: recombinant; tags: N-terminal GST; dsDNA, one strand shown
T9 sequence: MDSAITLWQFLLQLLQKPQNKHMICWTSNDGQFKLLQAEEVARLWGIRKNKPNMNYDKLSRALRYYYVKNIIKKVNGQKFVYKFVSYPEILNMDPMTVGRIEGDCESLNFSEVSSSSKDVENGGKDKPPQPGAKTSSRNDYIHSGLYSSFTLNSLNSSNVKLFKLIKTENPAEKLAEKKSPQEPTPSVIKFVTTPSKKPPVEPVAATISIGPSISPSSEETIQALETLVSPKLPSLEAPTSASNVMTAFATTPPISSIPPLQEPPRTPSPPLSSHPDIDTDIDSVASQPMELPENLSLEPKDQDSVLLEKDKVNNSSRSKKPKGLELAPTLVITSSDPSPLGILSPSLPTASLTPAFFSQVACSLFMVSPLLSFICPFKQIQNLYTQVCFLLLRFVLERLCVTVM
How it was run: as §1

ETV2 = target: T10, ETV2 (Homo sapiens, UniProt O00321 1-342); details: protein: recombinant; tags: N-terminal GST; dsDNA, one strand shown
T10 sequence: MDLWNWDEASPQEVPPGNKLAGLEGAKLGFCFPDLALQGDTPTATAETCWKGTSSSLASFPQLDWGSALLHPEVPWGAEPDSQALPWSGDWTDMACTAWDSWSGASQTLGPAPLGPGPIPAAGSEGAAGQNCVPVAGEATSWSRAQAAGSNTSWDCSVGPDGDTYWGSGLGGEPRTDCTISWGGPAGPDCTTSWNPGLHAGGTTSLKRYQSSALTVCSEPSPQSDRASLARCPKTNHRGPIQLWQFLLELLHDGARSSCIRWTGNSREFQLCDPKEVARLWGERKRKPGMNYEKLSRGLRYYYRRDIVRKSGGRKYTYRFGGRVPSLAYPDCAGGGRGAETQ
How it was run: as §1

ELF3 = target: T11, ELF3 (Homo sapiens, UniProt P78545 1-371); details: protein: recombinant; tags: N-terminal GST; dsDNA, one strand shown
T11 sequence: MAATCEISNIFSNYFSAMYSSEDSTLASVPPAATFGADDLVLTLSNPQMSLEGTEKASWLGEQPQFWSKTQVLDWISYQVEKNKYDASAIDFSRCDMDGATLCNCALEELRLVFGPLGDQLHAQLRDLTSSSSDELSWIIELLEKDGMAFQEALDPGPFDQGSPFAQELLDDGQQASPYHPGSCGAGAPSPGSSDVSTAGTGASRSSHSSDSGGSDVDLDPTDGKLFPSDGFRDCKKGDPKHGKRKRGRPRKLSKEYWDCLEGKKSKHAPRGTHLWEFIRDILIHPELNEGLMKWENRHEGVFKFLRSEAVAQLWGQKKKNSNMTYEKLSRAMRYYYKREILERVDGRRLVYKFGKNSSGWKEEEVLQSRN
How it was run: as §1

CRX = CRX (Homo sapiens, UniProt O43186 1-299); details: protein: recombinant; tags: N-terminal GST; dsDNA, one strand shown
Chain of CRX (O43186 whole entry): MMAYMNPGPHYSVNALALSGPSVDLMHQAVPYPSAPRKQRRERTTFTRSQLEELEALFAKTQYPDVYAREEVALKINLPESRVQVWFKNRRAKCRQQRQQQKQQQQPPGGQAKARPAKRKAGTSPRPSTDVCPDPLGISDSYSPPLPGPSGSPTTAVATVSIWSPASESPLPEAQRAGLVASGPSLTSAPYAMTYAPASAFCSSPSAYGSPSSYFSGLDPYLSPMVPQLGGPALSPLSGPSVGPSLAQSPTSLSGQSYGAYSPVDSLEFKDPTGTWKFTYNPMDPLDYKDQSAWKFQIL
How it was run: as §1

ETV1 = ETV1 (Homo sapiens, UniProt P50549 1-477); details: protein: recombinant; tags: N-terminal GST; dsDNA, one strand shown
Chain of ETV1 (P50549 whole entry): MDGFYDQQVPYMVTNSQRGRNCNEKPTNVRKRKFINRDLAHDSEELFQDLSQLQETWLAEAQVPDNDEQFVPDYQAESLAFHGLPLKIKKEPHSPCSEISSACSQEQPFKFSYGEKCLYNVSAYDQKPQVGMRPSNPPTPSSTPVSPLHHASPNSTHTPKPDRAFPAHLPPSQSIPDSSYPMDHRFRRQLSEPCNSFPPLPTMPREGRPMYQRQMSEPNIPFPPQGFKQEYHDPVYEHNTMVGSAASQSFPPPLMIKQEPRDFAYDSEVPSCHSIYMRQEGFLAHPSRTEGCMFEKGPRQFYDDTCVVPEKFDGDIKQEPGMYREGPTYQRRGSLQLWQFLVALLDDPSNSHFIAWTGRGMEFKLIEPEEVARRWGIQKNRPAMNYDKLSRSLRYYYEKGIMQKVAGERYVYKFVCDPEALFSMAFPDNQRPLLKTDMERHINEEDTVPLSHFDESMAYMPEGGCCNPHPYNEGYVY
How it was run: as §1

ACGTTC
binding signal (FLI1): 1.31 fold enrichment (6-mer frequency, TF over GST control) | binding signal (ELK1): 1.45 fold enrichment (6-mer frequency, TF over GST control) | binding signal (GABPA): 1.33 fold enrichment (6-mer frequency, TF over GST control) | binding signal (ERG): 1.39 fold enrichment (6-mer frequency, TF over GST control) | binding signal (ELF1): 1.4 fold enrichment (6-mer frequency, TF over GST control) | binding signal (EHF): 1.3 fold enrichment (6-mer frequency, TF over GST control) | binding signal (SPI1): 1.29 fold enrichment (6-mer frequency, TF over GST control) | binding signal (SPIB): 1.37 fold enrichment (6-mer frequency, TF over GST control) | binding signal (ELK3): 1.38 fold enrichment (6-mer frequency, TF over GST control) | binding signal (FEV): 1.3 fold enrichment (6-mer frequency, TF over GST control) | binding signal (ETV5): 1.27 fold enrichment (6-mer frequency, TF over GST control) | binding signal (HSF1): 1.94 fold enrichment (6-mer frequency, TF over GST control) | binding signal (SPIC): 1.21 fold enrichment (6-mer frequency, TF over GST control) | binding signal (ELF4): 1.42 fold enrichment (6-mer frequency, TF over GST control) | binding signal (ELK4): 1.29 fold enrichment (6-mer frequency, TF over GST control) | binding signal (ETV2): 1.25 fold enrichment (6-mer frequency, TF over GST control) | binding signal (ELF3): 1.25 fold enrichment (6-mer frequency, TF over GST control) | binding signal (CRX): 1.28 fold enrichment (6-mer frequency, TF over GST control) | binding signal (ETV1): 1.28 fold enrichment (6-mer frequency, TF over GST control)
